According to PubChem BioAssay (NCATS):
Values joined by “and” are separate entries in the source; they are usually repeats but may differ in a detail not shown here. Equal values may be shown once. Results filed as inconclusive are left out. Active and inactive are the calls of the source. Unless noted, calls follow the shape of the dose curve; as a rule, active = well fitted curve in either direction with a large enough effect (not every such curve was filed as active); inconclusive = small, poorly fitted or top-dose-only effect, or another doubt; inactive = flat fitted curve, though single readings scatter.

Key:
[1] = Stat Signaling Pathway (AID 446);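 also: ME-180 cervical cancer cells given 40 pM IL-6 alongside compound; SIE-controlled beta-lactamase reporter measured as 460/530 nm FRET emission ratio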
Method in brief: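 Reporter line: ME-180 cervical carcinoma, SIE-beta-lactamase. Treatment: compound with 40 pM IL-6, 5 hrs, 37 C, in low-serum OPTI-MEM with 10 mM HEPES pH 7.3. Detection: 460/530 nm fluorescence.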

[2] = target: Glucocorticoid receptor (Homo sapiens) (UniProt P04150); assay: GR-GFP Redistribution (AID 450;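 active = compounds whose dose series gives a full or clear partial fitted curve of increased nuclear translocation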; also: potency is read from the fitted curve at half-maximal effect); details: U2OS GR-GFP nuclear translocation, laser cytometry, 2 h
[3] = target: Mitogen-activated protein kinase 10 (Mus musculus) (UniProt Q61831); assay: JNK3 AlphaScreen Assay (AID 530);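 also: kinase came from lysate of stimulated human HepG2 cells; signal reports phosphorylation of biotinylated GST-cJun 1-79 at Ser73 with 10 µM ATP; series mostly up to about 57 µM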
Method in brief: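 JNK3 came from HepG2 lysates pre-activated with IL-1beta and TNF-alpha and phosphorylated biotinylated GST-cJun (1-79) at 10 uM ATP, pH 7.6, room temperature. Compounds were titrated. AlphaScreen signal used anti-phospho-cJun (Ser73) antibody.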

[4] = Cell Viability - N2a (AID 540; active = well fitted curve in the direction sought with a large enough effect; an effect the other way counts as inactive or inconclusive;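 also: cells exposed to compound for 40 h at 37 °C; nearly all actives have a fitted effect of over 45% in size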)
Method in brief: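 First, 1500 N2a cells per well incubate 5 hr at 37 °C; next, compounds are added and incubated 40 hr at 37 °C; finally CellTiter-Glo is added and luminescence read after 20 min, with AC50 derived by Hill modeling.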

[5] = Cell Viability - NIH 3T3 (AID 541; active = well fitted curve in the direction sought with a large enough effect; an effect the other way counts as inactive or inconclusive; also: nearly all actives have a fitted effect of over 25% in size)
Method in brief: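 AC50 values reflect concentration-dependent loss of intracellular ATP in NIH 3T3 cells after 40 hr treatment in complete culture medium, quantified by luciferase-based luminescence.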

[6] = Cell Viability - HUV-EC-C (AID 542; active = well fitted curve in the direction sought with a large enough effect; an effect the other way counts as inactive or inconclusive; also: nearly all actives have a fitted effect of over 35% in size)
Method in brief: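 Decrease in cellular ATP, quantified by luciferase luminescence, reflects toxicity in normal human vascular endothelial HUV-EC-C cells given compound for 40 hr in complete culture medium. Values are AC50s from concentration-response curves.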

[7] = Cell Viability - H-4-II-E (AID 543; active = well fitted curve in the direction sought with a large enough effect; an effect the other way counts as inactive or inconclusive; also: nearly all actives have a fitted effect of over 35% in size)
Method in brief: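 Here, cytotoxicity is measured in the rat hepatoma line H-4-II-E as loss of intracellular ATP after 40 hr compound treatment, detected by luciferase luminescence.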

[8] = Cell Viability - SH-SY5Y (AID 544; active = well fitted curve in the direction sought with a large enough effect; an effect the other way counts as inactive or inconclusive; also: nearly all actives have a fitted effect of over 55% in size)
Method in brief: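 Cytotoxicity is scored as a concentration-dependent fall in intracellular ATP in human SH-SY5Y cells treated 40 hr in complete culture medium. Potency is expressed as AC50 from a Hill equation fit.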

[9] = Cell Viability - Renal Proximal Tubule (AID 545; active = well fitted curve in the direction sought with a large enough effect; an effect the other way counts as inactive or inconclusive; also: nearly all actives have a fitted effect of over 40% in size)
Method in brief: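 In this qHTS format, normal rat kidney-derived proximal tubule cells in complete culture medium receive compound titrations, then sit 40 hours at 37 °C before luciferase-based ATP quantitation; potency is reported as AC50 from concentration-response curves.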

[10] = Cell Viability - Mesenchymal (AID 546; active = well fitted curve in the direction sought with a large enough effect; an effect the other way counts as inactive or inconclusive;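 also: cells exposed to compound for 40 hours before reading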)
Method in brief: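 Normal human renal glomerulus-derived kidney mesenchymal cells, 1000 per well in complete medium, were treated with compounds for 40 hr at 37 °C. Viability was read as intracellular ATP by CellTiter-Glo luminescence; AC50 values came from Hill-equation fits of qHTS concentration-response data.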

[11] = Cellular Toxicity (caspase-3) HepG2 (AID 654; active = well fitted curve in the direction sought with a large enough effect; an effect the other way counts as inactive or inconclusive;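 also: cells exposed to compound for 16 hours before reading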)
Method in brief: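 qHTS, HepG2, 1500 cells/well, complete medium; cpd 16 h 37 °C; Caspase-Glo 3/7, 20 min RT; lum. Norm: DMSO vs 100 uM tamoxifen; AC50 Hill fit.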

[12] = Cellular Toxicity (caspase-3) Jurkat (AID 655; active = well fitted curve in the direction sought with a large enough effect; an effect the other way counts as inactive or inconclusive;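 also: cells exposed to compound for 16 h at 37 °C before reading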)
Method in brief: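 qHTS in human Jurkat T-cell leukemia line: 16 hr compound treatment at 37 °C, caspase-3/7 activity measured by Caspase-Glo luminescence. AC50 derived from Hill equation.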

[13] = Cellular Toxicity (caspase-3) HUV-EC-C (AID 656; active = well fitted curve in the direction sought with a large enough effect; an effect the other way counts as inactive or inconclusive)
Method in brief: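 Concentration-dependent caspase 3/7 induction was assessed in HUV-EC-C cells exposed for 16 hours. Data scaled between DMSO and tamoxifen (100 uM) controls.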

[14] = Cellular Toxicity (caspase-3) SHSY5Y (AID 657; active = well fitted curve in the direction sought with a large enough effect; an effect the other way counts as inactive or inconclusive;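 also: cells exposed to compound for 16 hours at 37 °C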)
Method in brief: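 Readout: caspase-cleaved peptide-aminoluciferin substrate driving luciferase light in SH-SY5Y neuroblastoma cells after 16 h treatment. Response normalized to DMSO and 10 uM staurosporine controls.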

[15] = Cellular Toxicity (caspase-3) BJ (AID 658; active = well fitted curve in the direction sought with a large enough effect; an effect the other way counts as inactive or inconclusive)
Method in brief: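 Luminescent aminoluciferin-substrate cleavage reports caspase 3/7 activity in normal human BJ fibroblasts after 16 hr compound exposure at 37 °C. Normalized to DMSO (basal) and 10 uM staurosporine (100%); AC50 from Hill fit of concentration-response.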

[16] = Cellular Toxicity (caspase-3) MRC-5 (AID 659; active = well fitted curve in the direction sought with a large enough effect; an effect the other way counts as inactive or inconclusive;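 also: cells exposed to compound for 16 h at 37 °C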)
Method in brief: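 Luminescence from caspase-cleaved aminoluciferin substrate (Caspase-Glo 3/7, 1 hr RT) reports caspase 3/7 activity in MRC-5 lung fibroblasts after 16 hr compound exposure. Normalized to DMSO basal and 10 uM staurosporine as 100%; AC50 from Hill fits.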

[17] = Cellular Toxicity (caspase-3) Mesangial (AID 660; active = well fitted curve in the direction sought with a large enough effect; an effect the other way counts as inactive or inconclusive;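 also: combined caspase 3 and 7 activity read by Caspase-Glo luminescence; cells exposed to compound for 16 h before the caspase read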)
Method in brief: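 Concentration-response qHTS: compound-induced rise in caspase 3/7 luminescence in human mesangial cells after 16 h, normalized to DMSO and 100 uM tamoxifen controls.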

[18] = Cellular Toxicity (caspase-3) SK-N-SH (AID 661; active = well fitted curve in the direction sought with a large enough effect; an effect the other way counts as inactive or inconclusive)
Method in brief: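 Caspase 3/7 activation is measured as a luminescence increase from aminoluciferin released by substrate cleavage in SK-N-SH cells after 16 hr compound treatment; values are AC50 from concentration-response curves.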

[19] = Cellular Toxicity (caspase-3) H-4-II-E (AID 663; active = well fitted curve in the direction sought with a large enough effect; an effect the other way counts as inactive or inconclusive;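 also: cells exposed to compound for 16 hr before readout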)
Method in brief: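 Luminescence from caspase-cleaved aminoluciferin substrate, read 20 min after reagent addition, reports caspase 3/7 activation in rat H-4-II-E cells after 16 hr compound exposure. Normalized to DMSO (basal) and 100 uM tamoxifen (100%); AC50 from Hill fits.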

[20] = Cellular Toxicity (caspase-3) Hek293 (AID 664; active = well fitted curve in the direction sought with a large enough effect; an effect the other way counts as inactive or inconclusive;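 also: cells exposed to compound for 16 h at 37 °C before readout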)
Method in brief: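 Activation of caspase-3/7 is measured as increased luminescence from cleaved peptide-aminoluciferin substrate in HEK293 cells treated 16 hours at 37 °C. AC50 values come from Hill-equation fits of concentration-response data.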

Measured: Potency

Sequence of Glucocorticoid receptor (Homo sapiens) (P04150 whole entry, looked up): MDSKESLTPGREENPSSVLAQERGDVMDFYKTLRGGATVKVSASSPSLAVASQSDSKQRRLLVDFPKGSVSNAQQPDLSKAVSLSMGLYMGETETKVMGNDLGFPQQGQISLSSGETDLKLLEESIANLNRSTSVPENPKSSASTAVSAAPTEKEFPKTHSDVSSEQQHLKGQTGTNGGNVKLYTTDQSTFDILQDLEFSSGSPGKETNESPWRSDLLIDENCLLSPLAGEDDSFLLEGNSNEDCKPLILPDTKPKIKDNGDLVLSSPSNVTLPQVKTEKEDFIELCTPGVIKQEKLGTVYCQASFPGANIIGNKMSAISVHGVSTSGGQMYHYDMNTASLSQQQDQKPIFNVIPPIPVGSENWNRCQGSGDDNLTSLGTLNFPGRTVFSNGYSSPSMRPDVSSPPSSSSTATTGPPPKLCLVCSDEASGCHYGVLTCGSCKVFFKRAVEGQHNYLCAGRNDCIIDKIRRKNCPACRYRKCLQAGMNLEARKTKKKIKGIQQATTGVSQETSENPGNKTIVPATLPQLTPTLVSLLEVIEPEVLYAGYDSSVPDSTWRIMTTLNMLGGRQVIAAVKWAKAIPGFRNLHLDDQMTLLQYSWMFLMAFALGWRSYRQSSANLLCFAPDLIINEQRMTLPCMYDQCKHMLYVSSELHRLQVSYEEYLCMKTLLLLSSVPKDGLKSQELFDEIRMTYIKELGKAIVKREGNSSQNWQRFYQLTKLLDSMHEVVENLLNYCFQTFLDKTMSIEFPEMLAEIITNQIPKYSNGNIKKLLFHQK

Clc1cccc(Cl)c1NC1=NCCN1
inactive: [1] | [2] > 46 µM and > 20.6 µM | [3]

N=c1nc(N2CCCCC2)cc(N)n1O
inactive: [1] | [2] > 46 µM and > 20.6 µM | [3]

Nc1nc2ccc(OC(F)(F)F)cc2s1
inactive: [1] | [2] > 46 µM and > 20.6 µM | [3]

CCOC(=O)C1=C[C@]2(CC)CCCN3CCc4c(n1c1ccccc41)[C@@H]32
inactive: [1] | [2] > 20.6 µM

Cc1oncc1C(=O)Nc1ccc(C(F)(F)F)cc1
inactive: [1] | [2] > 46 µM and > 20.6 µM | [3]

NNCCc1ccccc1
inactive: [1] | [2] > 46 µM and > 20.6 µM | [3]

NC[C@H](O)c1ccc(O)c(O)c1
inactive: [1] | [2] > 46 µM | [3]

Cc1ccccc1C(OCCN(C)C)c1ccccc1 (stereo not drawn)
inactive: [1] | [2] > 20.6 µM

CN1CCN(CCCN2c3ccccc3Sc3ccc(C(F)(F)F)cc32)CC1
inactive: [1] | [2] > 46 µM and > 20.6 µM | [3]

Nc1ccc(S(=O)(=O)Nc2ccnn2-c2ccccc2)cc1
inactive: [1] | [2] > 46 µM and > 20.6 µM | [3]

Cc1cnc(NC(=O)C2=C(O)c3ccccc3S(=O)(=O)N2C)s1
inactive: [1] | [2] > 46 µM and > 20.6 µM | [3]

N#Cc1ccc(C(c2ccc(C#N)cc2)n2cncn2)cc1
inactive: [1] | [2] > 20.6 µM | [3]

O=c1[nH]cnc2[nH]ncc12
inactive: [1] | [2] > 46 µM | [3] | [4] | [5] | [6] | [7] | [8] | [9] | [10] | [11] | [12] | [13] | [14] | [15] | [16] | [17] | [18] | [19] | [20]

C[C@]12CCC(=O)C=C1CC[C@@H]1[C@@H]2[C@@H](O)C[C@@]2(C)[C@H]1CC[C@]2(O)C(=O)CO
inactive: [1]

N[C@@H]1CONC1=O
inactive: [1] | [2] > 46 µM and > 20.6 µM | [3]

O=C1CCc2cc(OCCCCc3nnnn3C3CCCCC3)ccc2N1
inactive: [1] | [2] > 46 µM and > 20.6 µM | [3]

CCOC(=O)C1=C[C@@]2(CC)CCCN3CCc4c(n1c1ccccc41)[C@H]32
inactive: [1] | [2] > 46 µM and > 20.6 µM | [3]

Nc1nc2c(ncn2COCCO)c(=O)[nH]1
inactive: [1] | [2] > 46 µM and > 20.6 µM | [3]

Cc1cn[nH]c1
inactive: [1] | [2] > 46 µM

Cc1ccc(N(CC2=NCCN2)c2cccc(O)c2)cc1
inactive: [1] | [2] > 46 µM and > 20.6 µM | [3]

CC(C[N+](C)(C)C)OC(N)=O (stereo not drawn)
inactive: [1] | [2] > 20.6 µM

NCCc1ccc(O)c(O)c1
inactive: [1] | [3]

CC(C)(Sc1ccc(CCN(CCCCC2CCCCC2)C(=O)NC2CCCCC2)cc1)C(=O)O
inactive: [2] > 46 µM | [3]

CCC(C)(C)C(=O)O[C@H]1C[C@@H](C)C=C2C=C[C@H](C)[C@H](CC[C@@H]3C[C@@H](O)CC(=O)O3)[C@H]21
inactive: [2] > 46 µM | [3]

CC(=O)Oc1ccccc1C(=O)O
inactive: [1] | [2] > 46 µM | [3] | [4] | [5] | [6] | [7] | [8] | [9] | [10] | [11] | [12] | [13] | [14] | [15] | [16] | [17] | [18] | [19] | [20]

COc1ccc2nc(S(=O)Cc3ncc(C)c(OC)c3C)[nH]c2c1 (stereo not drawn)
inactive: [1] | [3]

CCCCNc1cc(C(=O)O)cc(S(N)(=O)=O)c1Oc1ccccc1
inactive: [1] | [3]

C1COC(NC(C2CC2)C2CC2)=N1
inactive: [1] | [3]

O=NN(CCCl)C(=O)NCCCl
inactive: [2] > 46 µM | [3]
